# Source: PubChem BioAssay (National Center for Advancing Translational Sciences (NCATS))
# AmpC detergent = inhibitors of E. coli AmpC beta-lactamase with detergent; AmpC hydrolysis of nitrocefin, absorbance 480 nm, 0.01% Triton; Potency, µM (top dose mostly 114 µM), for inactives: at the top dose activity change, negative = inhibition, usual class: inhibitors; 0.041% of 370,000 active;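 further: 0% = no-compound wells and -100% = no-enzyme wells; nearly all actives have a fitted effect of over 25% in size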
# Target sequence (P00811 whole entry, looked up): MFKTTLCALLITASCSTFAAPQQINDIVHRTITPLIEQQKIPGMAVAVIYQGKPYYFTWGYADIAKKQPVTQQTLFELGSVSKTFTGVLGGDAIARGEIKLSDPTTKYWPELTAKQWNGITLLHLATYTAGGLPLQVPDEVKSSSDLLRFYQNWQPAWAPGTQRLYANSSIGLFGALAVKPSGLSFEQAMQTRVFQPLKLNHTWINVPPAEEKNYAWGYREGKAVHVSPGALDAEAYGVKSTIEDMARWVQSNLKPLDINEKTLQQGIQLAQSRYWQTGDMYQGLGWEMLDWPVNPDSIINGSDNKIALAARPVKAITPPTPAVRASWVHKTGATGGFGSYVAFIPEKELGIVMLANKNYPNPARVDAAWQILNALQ
#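 20 mM phosphate pH 7.0 + 0.01% (detergent screen) or 0.0001% Triton X-100; 5.3 nM AmpC reagent; cpd preinc 15 min RT; nitrocefin (800 uM stock) to start; A480 q20 s × 4 min; Activity was normalised to no-enzyme and no-compound control wells.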
# AmpC inh no detg = blocks E. coli AmpC beta-lactamase in detergent-free assay; P00811; AmpC nitrocefin hydrolysis, absorbance 480 nm, 0.0001% Triton; Potency, µM (doses to about 57.1 µM), inactives show at the top dose activity change, negative = inhibition, hits mostly inhibitors; 0.52% of 330,000 active; AID 485341;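 further: plate controls were no compound for no effect and no enzyme for full effect; nearly all actives have a fitted effect of over 20% in size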
#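 20 mM phosphate pH 7.0 + 0.01% (detergent screen) or 0.0001% Triton X-100; 5.3 nM AmpC reagent; cpd preinc 15 min RT; nitrocefin (800 uM stock) to start; A480 q20 s × 4 min; Activity was normalised to no-enzyme and no-compound control wells.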
# Sm TGR block = inhibitors of Schistosoma mansoni thioredoxin glutathione reductase; AID 485364; 3% of 360,000 active; Potency, µM (doses to about 114 µM), inactives show at the top dose activity change, negative = inhibition, usual class: inhibitors; Q962Y6; purified TGR, DTNB reduction, TNB absorbance 405 nm; further: nearly all actives have a fitted effect of over 60% in size
#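 TGR 20 nM + NADPH 100 uM (dispensed conc.), cpd preinc 15 min RT; start with NADPH (500 uM addition) then DTNB (15 mM addition). Kinetic TNB absorbance, 405 nm filter. Four-parameter Hill fit across titration.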
# FBPA Giardia inh = inhibitors of Giardia lamblia fructose-1,6-bisphosphate aldolase | A8B2U2 | 0.71% of 290,000 active | Potency, µM (top dose mostly 59.6 µM), for the others: top-dose activity, negative = inhibition, actives largely listed as inhibitors | purified Giardia FBPA; further: nearly all actives have a fitted effect of over 55% in size
#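 40 nM FBPA preincubated 10 min at RT with compound (up to 57.5 uM final), then substrate plus GAPDH/TPI/NAD/arsenate coupling and diaphorase/resazurin added. Fluorescence read after 20 min at RT, 525/598 nm.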
# * marks the source's active call; other numbers are inactive results; ? = inconclusive; . = no result given; [ ] = another dose, or the depositor's remark. Shown are actives, neighbours in structure and some others; about 3.6% of the full set was active somewhere. The call rests on the fitted dose curve; in most records, active means well fitted curve in the direction sought with a large enough effect; inconclusive means small, poorly fitted or top-dose-only effect, or another doubt; inactive means no such curve, though single readings can be large; an effect the other way counts as inactive or inconclusive. Unless noted, on the % scale 0 is the no-effect control and ±100 the full control effect; potency means the concentration at half of the fitted maximal effect.
SMILES,AmpC detergent,AmpC inh no detg,Sm TGR block,FBPA Giardia inh
COc1cccc(N2C(=O)NC(=O)/C(=C/c3ccc([N+](=O)[O-])s3)C2=O)c1,-4%,-38%,7.9µM*,?
Cc1nn(CCC(=O)NC(C)C)c(=O)c2nn(-c3ccccc3)c(C)c12,5%,.,0%,.
COc1cccc(-c2cccc(NC(=O)C3CCN(Cc4ccc(C)o4)CC3)c2)c1,-13%,44%,50µM*,.
O=C(c1ccc(-c2cccc(C(F)(F)F)c2)o1)N1CCOCC1,?,35%,-14%,0%
O=S(=O)(c1ccc(Cl)cc1)c1nc(-c2ccccc2Br)oc1NCc1ccccc1,7%,.,-2%,.
CC1=C(C)C(OCCBr)N(c2cc(O)c(Cl)cc2F)C1=O (stereo unspecified),3%,-18%,28µM*,3%
CC(=O)c1c(C)[nH]c(C(=O)OCC(=O)c2ccc3c(c2)NC(=O)CO3)c1C,.,2%,.,.
CCCCCC(=O)N/N=C/c1ccc([N+](=O)[O-])o1,-3%,-18%,40µM*,-10%
CC(=O)c1c(C(C)=O)c(C)n(-c2ccc(C(=O)O)cc2)c1C,-14%,-22%,0%,3%
CCc1nnc(NC(=O)CN2CCN(Cc3cccc(F)c3)CC2)s1,4%,-19%,-34%,.
CC1(OC(=O)CCc2ccccc2)C(=O)C=C2C=C(c3ccc(C#N)cc3)N(CCN3CCOCC3)C=C2C1=O (stereo unspecified),-7%,141%,-11%,?
O=C(O)Cn1cc(/C=C2\C(=O)NC(=O)N(c3ccc(F)cc3)C2=O)c2ccccc21,0%,-12%,?,-8%
O=C1CCC/C(=N\NC(=O)c2ccc(NS(=O)(=O)c3ccc(Br)cc3)cc2)C1,-7%,28µM*,-21%,-13%
Cc1ccnc(NC(c2ccccc2F)c2ccc3cccnc3c2O)c1 (stereo unspecified),21%,.,2.2µM*,.
Cc1ccc(C)c(SCC(=O)OCC(=O)c2ccco2)c1,-9%,-17%,40µM*,9%
COc1ccc(C(=O)Nc2cccc(-c3nc4cccnc4s3)c2C)c(OC)c1,0%,.,-10%,.
CCOc1ccc(-n2ccnc2SCC(=O)Nc2nc3ccc(C)cc3s2)cc1,3%,.,1%,.
CCOC(=O)c1cc(-c2ccc(/C=C3/C(=O)NC(=O)C(C#N)=C3C)o2)ccc1Cl,-5%,-51%,7.9µM*,?
Cc1ccc(-n2nc3c(=O)n(CC(=O)NC(C)CCc4ccccc4)nc(C)c3c2C)cc1 (stereo unspecified),-10%,-11%,0%,5%
Cc1cc(C)c(S(=O)(=O)NCc2cccs2)cc1C,2%,-33%,0%,-10%
CC(C)Cn1c(C(C)C)nc([N+](=O)[O-])c1Sc1ccc(Cl)cn1,?,27%,-28%,-4%
CC(=O)Nc1cccc(NC(=O)CSc2ccc(-c3cccnc3)nn2)c1,-11%,-16%,6%,14%
COC(=O)[C@@H](NCc1cccc(CN([C@H](C(=O)OC)C(C)C)S(C)(=O)=O)c1)C(C)C,?,147%,-23%,-9%
O=C(Cc1cc(=O)[nH]c(=O)[nH]1)N1CCN(CCO)CC1,5%,-6%,32µM*,-8%
CCOc1cc(CNc2ccc(N3CCCCC3)cc2)cc(Br)c1OCC(=O)NC(C)(C)C,1%,58%,-17%,-7%
SMILES,AmpC detergent,AmpC inh no detg,Sm TGR block,FBPA Giardia inh
NC(=O)C1CCN(C(=O)/C=C/c2ccco2)CC1,-5%,-1%,7.9µM*,-2%
CC(=O)Nc1cccc(NC(=O)CSc2ccc(-c3ccco3)nn2)c1,1%,-18%,14µM*,.
CCCCC1(C)OC(=O)C(=Cc2ccc(-c3ccc(Cl)c(C(=O)O)c3)o2)C(=O)O1 (stereo unspecified),-10%,-26%,-9%,5%
Cn1c(=O)[nH]c(=O)c2c1nc(N1CCOCC1)n2Cc1ccccc1,7%,.,-4%,.
CCOC(=O)c1c(NC(N)=O)sc(C)c1C,1%,-9%,-21%,-3%
O=C(CSc1nc2ccccc2n1CC(=O)NCc1ccccc1)NCc1ccco1,?,-32%,0%,3%
O=C(CCC1CCCN(C(=O)c2ccc3c(c2)OCCO3)C1)NCc1ccccc1F (stereo unspecified),8%,11%,13%,4%
Cc1nc(CNC(=O)CC2C(=O)NCCN2Cc2ccoc2)nc2c1CCCC2 (stereo unspecified),-4%,-3%,14µM*,-16%
CCn1c(C(=O)N2CCC(C(=O)NCCc3ccc(OC)cc3OC)CC2)cc2sccc21,0%,.,-8%,.
CCCCCOC(=O)Cc1c(O)c2ccccc2n(C)c1=O,-17%,-4%,4µM*,-3%
CSc1nnc(N2C(=O)C(O)=C(C(=O)c3ccco3)C2c2ccccc2F)s1 (stereo unspecified),3%,-20%,?,.
CN(C)N1C(N)=C(C#N)C(c2cccs2)C2=C1CC(C)(C)CC2=O (stereo unspecified),0%,0%,4%,18µM*
COc1cc(NC(=S)NC(C)(C)C)c(OC)cc1Cl,-11%,-18%,0%,-5%
COCCCn1c(CCC(=O)O)ccc1-c1cccs1,-7%,-8%,8.9µM*,1%
O=C(Cn1nc(C(=O)O)c2ccccc2c1=O)Nc1cc(Cl)cc(Cl)c1,-3%,11µM*,-14%,3%
N#Cc1ccc(NC(=O)C2=COCCO2)cc1,5%,-6%,89µM*,.
COc1ccc(-c2ccc(CCC(=O)O)n2CC(=O)Nc2cccc(C(F)(F)F)c2)cc1,-5%,.,-32%,.
O=C(CCS(=O)NCc1ccccc1)NCc1ccccc1 (stereo unspecified),?,0%,32µM*,-1%
Cc1ccc(-c2ccccc2NC(=O)CCl)o1,1%,-35%,32µM*,-10%
O=C(NCc1ccco1)c1sc2cc(Cl)ccc2c1Cl,-14%,-26%,40µM*,0%
O=C(O)c1ccccc1SCCS(=O)(=O)c1ccc(Cl)cc1Cl,3%,-20%,45µM*,8%
O=C(/C=C/c1ccco1)Nc1ccccc1N1CCCCC1,-9%,-28%,45µM*,6%
Cc1ccc(C)c(S(=O)(=O)NC(C)C(=O)NCc2ccccn2)c1 (stereo unspecified),1%,-21%,-17%,.
Cc1nn(-c2ccccn2)c2c1-c1nc(N)ncc1CC2,-13%,-20%,0%,16µM*
O=C(O)/C=C/c1nc(-c2ccccc2)n2ccccc12,-3%,-22%,2.5µM*,?
O=C1N=C(N2CCCC2C(=O)O)S/C1=C\c1ccco1 (stereo unspecified),-1%,5%,7.1µM*,?
COc1ccc(C2/C=C\CN(S(=O)(=O)/C=C/c3ccccc3)[C@H](Cc3ccccc3)C(=O)N2Cc2ccc(F)cc2)cc1 (stereo partly specified),2%,-22%,22µM*,6%
c1ccc(CCNc2ccccc2)cc1,4%,-32%,-1%,-17%
